PINK1 expr mod = A Quantitative High throughput Screen to Identify Chemical Modulators of PINK1 Expression | PINK1 immunofluorescence, high-content cytometry, 24 h | Potency, µM (series often up to 76.6 µM), most hits filed as activators | actives 0.2% (n = 410,000); active = well fitted activation curve with a large enough effect; inconclusive = small, poorly fitted or top-dose-only effect; cell line not stated here; note: nearly all actives have a fitted effect of over 65% in size
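PINK1 protein level read as immunofluorescence by microplate cytometer in a fixed, stained stable cell line after 24 h exposure to five compound concentrations, with CCCP as control.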
Vif-APOBEC3F blk = qHTS for Inhibitors of Vif-A3F Interactions: qHTS | HeLa A3F-eYFP + Vif (tagged APOBEC3F with the HIV-1 protein that degrades it), YFP fluorescence increase | Potency, µM (titrated, usually from 46.1 µM) | actives 0.2% (n = 390,000); note: nearly all actives have a fitted effect of over 65% in size
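HeLa cells stably expressing A3F-eYFP plus Vif, plated and incubated overnight at 37 deg C, then exposed to compounds overnight at 37 deg C. Blocked degradation read as raised yellow fluorescence (Ex 488/Em 500-530).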
Epigenetic derep = Quantitative High-Throughput Screen for Regulators of Epigenetic Control; murine LDR cells, GFP reporter derepression, 30 h; Potency, µM (highest dose often 53.9 µM), most hits filed as activators; actives 0.2% (n = 280,000); note: nearly all actives have a fitted effect of over 60% in size
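Derepression of a silenced CMV-GFP reporter in murine LDR cells is scored by enumerating GFP-positive cells with a laser-scanning microplate cytometer after 30 hours of treatment at 37 C.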
Vif-APOBEC3G blk = qHTS for Inhibitors of Vif-A3G Interactions: qHTS. DNA dC->dU-editing enzyme APOBEC-3G (Homo sapiens), Q9HC16. HeLa A3G-eYFP + Vif (tagged APOBEC3G with the HIV-1 protein that degrades it), YFP fluorescence, overnight. Potency, µM (highest dose often 46.1 µM), actives largely listed as inhibitors. actives 0.076% (n = 410,000); note: nearly all actives have a fitted effect of over 60% in size
Target sequence (Q9HC16 whole entry, looked up): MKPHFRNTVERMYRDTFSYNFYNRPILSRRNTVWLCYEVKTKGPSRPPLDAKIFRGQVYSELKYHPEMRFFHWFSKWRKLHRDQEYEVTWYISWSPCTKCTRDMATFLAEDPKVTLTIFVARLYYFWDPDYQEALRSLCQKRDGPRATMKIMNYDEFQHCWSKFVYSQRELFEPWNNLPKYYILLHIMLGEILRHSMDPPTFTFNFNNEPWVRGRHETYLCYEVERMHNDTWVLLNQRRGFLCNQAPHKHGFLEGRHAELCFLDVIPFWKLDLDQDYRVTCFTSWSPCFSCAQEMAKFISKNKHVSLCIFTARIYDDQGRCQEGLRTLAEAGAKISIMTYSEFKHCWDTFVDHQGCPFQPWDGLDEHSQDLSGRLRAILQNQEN
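Read-out is eYFP fluorescence (Ex 488/Em 500-530) from Vif-expressing HeLa A3G-eYFP cells; more signal means A3G escaped Vif-mediated degradation. Cells plated overnight, compound pinned in, incubated overnight at 37 deg C.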
A number is an active result; n = inactive; u = inconclusive; x = no result given. A selection: hits, their analogues and other compounds. The true share with any hit is near 0.52%. Unless noted, calls come from the whole dose curve; as a rule, active = well fitted curve in the direction sought with a large enough effect; inconclusive = small, poorly fitted or top-dose-only effect, or another doubt; inactive = no such curve, though single readings can be large; an effect the other way counts as inactive or inconclusive.

SMILES	PINK1 expr mod	Vif-APOBEC3F blk	Epigenetic derep	Vif-APOBEC3G blk
COc1cc(OC)c(/C=C/c2cc(/C=C/c3c(OC)cc(OC)cc3OC)[n+](C)c3ccccc23)c(OC)c1	40µM	x	x	n
O=C(Nc1ccc(Oc2ccc(NC(=O)Nc3ccccc3Cl)cc2)cc1)Nc1ccccc1Cl	n	11µM	n	n
CCSC1=NSC2=NC(=O)/C(=C\c3coc4ccccc4c3=O)C(=N)N12	n	25µM	n	u
COc1ccccc1NS(=O)(=O)c1cc(NC(=S)Nc2cc(C)cc(C)c2)ccc1Cl	45µM	n	n	n
CC(C)C(NS(C)(=O)=O)c1nnc2n1CCN(Cc1cccc3ncccc13)CC2 (stereo unspecified)	n	x	x	x
Cc1ncc2c(c1CNC(=O)c1ccc3c(c1)OCO3)CCN(C(=O)/C=C/c1ccc(Cl)cc1)C2	n	x	x	x
COc1ccc(-c2csc(/C(C#N)=C\c3ccc(O)c([N+](=O)[O-])c3)n2)cc1OC	n	n	n	n
O=C(NCCN1CCOCC1)c1cnn(-c2nccc(-c3ccccc3F)n2)c1C1CC1	n	x	x	x
CCc1ccc(-c2cc(C(F)(F)F)n3nc(C(=O)Nc4cnn(Cc5ccc(C)cc5)c4)cc3n2)s1	n	11µM	u	u
Cc1ccccc1NC(=S)NNc1ncc(C(F)(F)F)cc1Cl	n	n	n	n
CCCCCCC[n+]1ccc(/C=C/c2c[nH]c3ccccc23)cc1	x	x	x	n
Cc1ncsc1CCC(=O)N1CCCC(c2nc(-c3ccncc3)ncc2-c2ccccc2)C1 (stereo unspecified)	n	x	x	x
CCN(CC)C(=O)[C@H]1C[C@H](CC(=O)NCC23CC4CC(CC(C4)C2)C3)C(=O)N2CCc3c([nH]c4ccc(Cl)cc34)[C@]12C	u	n	x	n
Cn1cccc1/C=C1\CCC/C(=C\c2cccn2C)C1=O	n	u	13µM	u
O=C(NCCc1ccccn1)C1CC12CCN(C(=O)c1cccc(C(F)(F)F)c1)CC2 (stereo unspecified)	n	x	x	x
COc1ccc2cc(CN(C(=O)c3cc(C)nn3C)C3CC3)c(-c3ccc(Cl)cc3)nc2c1	n	x	x	x
COc1cccc(CN2CCCC(c3nc(C)ncc3-c3ccc(F)cc3)C2)c1OC (stereo unspecified)	n	x	x	x
COCc1ccc(CN2CCOc3c(cc(-c4cc(C)c5cccc(OC)c5n4)cc3OC)C2)o1	n	x	x	x
CCCSc1nnc(NC(=O)Nc2ccccc2)s1	44.7µM	n	n	n
O=C/C(=C\Nc1ccccn1)c1nc2ccccc2o1	n	28µM	n	u
CN(CCO)C(=O)c1cn(C2CCCN(Cc3cccc4ccccc34)C2)nn1 (stereo unspecified)	n	x	x	x
COC(=O)C1C2CC3c4[nH]c5cc(OC)ccc5c4CCN3CC2CC(OC(=O)CC(C)=O)C1OC (stereo unspecified)	u	25µM	x	u
COc1ccc(-c2coc3cc(OC(C)=O)ccc3c2=S)cc1	18µM	n	x	n
COc1ccc2nc(NS(=O)(=O)c3ccc(C)cc3)c(Nc3cc(Cl)ccc3OC)nc2c1	n	n	25µM	n
O=C(CC1(c2cccc(F)c2)CC(=O)N(Cc2cccnc2)C1=O)N1CCCCCCC1 (stereo unspecified)	n	x	x	x
SMILES	PINK1 expr mod	Vif-APOBEC3F blk	Epigenetic derep	Vif-APOBEC3G blk
Cc1cc(-c2ccccc2)nc(N/N=C/c2ccccc2F)n1	n	22µM	x	n
c1ccc(-n2nnnc2NC2CCCCC2)cc1	2.8µM	n	n	n
Cc1cc(C(=O)CCl)c(C)n1Cc1ccco1	u	n	13µM	u
Cc1ccc(C(=O)NCCc2nnc3n2CCN(Cc2cc(C)cc(C)c2)CC3)cc1	n	x	x	x
O=C1c2cccc3c([N+](=O)[O-])c(O)cc(c23)C(=O)N1Nc1ccccc1	n	10µM	n	u
CCC1C2CN(C(C)=O)CC=C2C(C#N)=C(N)C1(C#N)C#N (stereo unspecified)	n	n	n	n
O=C(c1cccc(N2CCCC2=O)c1)N1CCC(Oc2cccc(CN3CCN(c4ccccn4)CC3)c2)CC1	n	x	x	x
COc1cc(CNc2nc(C)c(-c3ccn(C4Cc5ccccc5C4)n3)s2)cc2c1OCO2	n	x	x	x
Cc1ccc(-n2c(C)cc(/C=c3/sc4nc5ccccc5n4c3=O)c2C)cc1	n	x	n	n
COc1ccc(/C=C(/C#N)c2nc(-c3ccc(-c4ccccc4)cc3)cs2)cc1OC	n	u	10µM	n
Fc1ccc(N2CCN(Cc3ccc4c(c3)CN(Cc3cccn3-c3ncccn3)CCO4)CC2)cc1	n	x	x	x
C[N+](C)(C)c1ccc(/C=C/c2ccnc3ccccc23)cc1	32µM	x	x	n
CCOC(=O)c1c(C)n(-c2ccccc2)c2ccc(O)cc12	n	n	n	n
C[n+]1ccc(/C=C/c2ccc(F)cc2)c2ccccc21	u	x	x	n
CCc1ccc(/C=C2/SC(N3CCOCC3)=NC2=O)cc1	n	n	n	n
O=C(Nc1ncc([N+](=O)[O-])s1)c1cccc([N+](=O)[O-])c1	14.1µM	n	n	n
CC[n+]1ccc(/C=C/c2c[nH]c3ccccc23)cc1	25µM	7.1µM	x	5µM
Cc1cc(/C=C/c2ccnc3ccccc23)ccc1N	n	x	x	10µM
COc1ccccc1C(=O)N[C@@H]1c2ccccc2C2(CCN(Cc3ccc(C)o3)CC2)[C@H]1O	n	x	x	x
COc1ccc2nc(N3C(=O)/C(=C/c4ccccc4)NC3=S)sc2c1	u	13µM	n	5µM
Fc1ccc(CCNC(=S)Nc2ccc(F)c(Cl)c2)cc1	14.1µM	n	n	n
O=C(NCC1Cc2cc(F)cc(-c3cccnc3)c2O1)c1cnn(-c2ccccc2)c1 (stereo unspecified)	n	x	x	x
CC(C)Oc1ccc(F)cc1-c1cc(C(=O)NCc2cc(C(F)(F)F)cc(C(F)(F)F)c2)[nH]n1	35µM	x	x	n
CC1CCN(c2nnc(-c3cccs3)c3ccccc23)CC1	n	n	n	n
O=C1c2cccc3c([N+](=O)[O-])ccc(c23)C(=O)N1c1ccc(Cl)cn1	n	u	14µM	n
SMILES	PINK1 expr mod	Vif-APOBEC3F blk	Epigenetic derep	Vif-APOBEC3G blk
Cc1sc2ncnc(N=Nc3c(O)[nH]c4ccccc34)c2c1C	u	22µM	u	n
CC(C)(CO)NC(=O)c1cnn(-c2nccc(-c3ccc4c(c3)OCO4)n2)c1C1CC1	n	x	x	x
CSc1nnc(CNC(=O)c2c(-c3ccccc3)noc2C)n1-c1ccc(F)cc1	n	x	x	x
N=c1oc2c3c4c(cc2cc1C(=O)Nc1ccccc1)CCCN4CCC3	11µM	n	0.28µM	n
COC(=O)c1c(OCc2cccnc2)cc(=O)n2c1CCN(C(=O)c1ccc(OC)c(F)c1)CC2	n	x	x	x
COc1ccc(Nc2nc3ccccc3nc2NS(=O)(=O)c2ccc(C)cc2)c(OC)c1	n	u	n	n
Cc1nn(C)cc1/C=N/NC(=S)Nc1ccccc1	n	n	4µM	n
COc1cc(CN2CCC3(CCC(CNC(=O)c4ccccc4)O3)CC2)cc(OC)c1 (stereo unspecified)	n	x	x	x
COc1ccc(C(=O)N/N=C/c2cc(Br)ccc2O)cc1OC	n	11µM	n	n
Cc1cnc(C)c(-c2cccc3c2OC(CNC(=O)/C=C/c2ccc(F)c(F)c2)C3)n1 (stereo unspecified)	n	x	x	x

Source: PubChem BioAssay
